Rows were chosen to be rich in hits. Some 3.8% of all compounds tested hit in one or more screens of this group.
PfM18AAP inh – PfM18AAP inhibitors, malaria aminopeptidase, primary screen, biochemical, QFRET, recombinant enzyme | M18 aspartyl aminopeptidase (Plasmodium falciparum 3D7) | H-Glu-NHMec fluorogenic cleavage | inhibition, % at 7.35 µM | 290,000 compounds, 1.2% hits | AID 1822, 2009;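 active means inhibition above the campaign mean inhibition over all tested compounds plus 3 SD, cut at about 28% in these data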;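 further: 0% = plate median of test compound wells and 100% = 2 mM ZnCl2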
PAFAH2 FP inh – PAFAH2 enzyme inhibitors, primary screen, biochemical, fluorescence polarization, human; Platelet-activating factor acetylhydrolase 2, cytoplasmic (Homo sapiens), Q99487; inhibition, % at 3.39 µM; 340,000 compounds, 0.99% hits; recombinant PAFAH2, FP-rhodamine activity probe;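 active means inhibition above the mean over all tested compounds plus 3 SD, cut at about 30% in these data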;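 further: inhibitors block probe labeling of enzyme so polarization drops; 0% = enzyme with DMSO and 100% = wells lacking PAFAH2 protein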
DSG3 Ab inh – inhibitors of pemphigus antibody binding to DSG3, primary screen, biochemical, bead-based, flow cytometry, scFv-GFP; Desmoglein-3 (Homo sapiens), P32926; DSG3-coupled beads, scFv-anti-DSG3-GFP binding; active compounds read low; binding (percent of control), % at 10 µM; 310,000 compounds, 0.48% hits; AID 588358, 2011;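 active means binding more than 3 SD below its plate's average and above zero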;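 further: hits lower antibody fragment binding to DSG3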
PAFAH1B2 FP inh – PAFAH1B2 enzyme inhibitors, primary screen, biochemical, fluorescence polarization, human. recombinant PAFAH1B2, FP-rhodamine activity probe. inhibition, % at 3.39 µM. 340,000 compounds, 1.2% hits. AID 492953, 2010;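 active means inhibition above the mean of all tested compounds plus 3 SD, cut at about 24% in these data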;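 further: 0% = enzyme with DMSO and 100% = wells lacking PAFAH1B2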
PAFAH1B3 FP inh – PAFAH1B3 enzyme inhibitors, primary screen, biochemical, fluorescence polarization, human. Platelet-activating factor acetylhydrolase IB subunit alpha1 (Homo sapiens), Q15102. recombinant PAFAH1B3, FP-rhodamine probe. inhibition, % at 3.39 µM. 340,000 compounds, 0.28% hits. AID 492972, 2010;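 active means inhibition above the screen-wide average of all tested compounds plus 3 SD, cut at about 25% in these data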;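 further: 0% = enzyme with DMSO only and 100% = wells lacking PAFAH1B3 protein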
pPAFAH inh – pPAFAH enzyme inhibitors, primary screen, biochemical, fluorescence polarization, human; inhibition, % at 3.39 µM; 330,000 compounds, 1.5% hits; recombinant pPAFAH, FP-rhodamine probe fluorescence polarization; Platelet-activating factor acetylhydrolase (Homo sapiens), Q13093;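 active means inhibition above the mean inhibition across the screen plus 3 SD, cut at about 25% in these data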;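 further: inhibitors block binding of the rhodamine activity-based probe so polarization drops; 0% = enzyme with DMSO and 100% = wells lacking pPAFAH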
* marks the source's active call; other numbers are inactive results; . = no result shown.

SMILES	PfM18AAP inh	PAFAH2 FP inh	DSG3 Ab inh	PAFAH1B2 FP inh	PAFAH1B3 FP inh	pPAFAH inh
CCCCNC(=S)NNC(=O)c1ccoc1C	29.2*	-8.1	103.8	-2.5	-2.2	2.5
Cc1cccc(-n2ncc3c(Nc4ccc(F)cc4)ncnc32)c1	.	-7.2	99.5	-3.6	5.7	2.0
Cc1ccc2nc(NC(=O)c3ccc4ncsc4c3)sc2c1	1.8	-10.8	-6.3*	-7.9	-14.9	-6.9
O=C([C@H](Cc1ccccc1)NS(=O)(=O)c1ccc(Cl)cc1)N1CC[C@@]2(O)CCCC[C@H]2C1	-12.3	25.5	108.5	29.5*	4.2	5.1
O=C1CCC(C(=O)Nc2cccc(S(=O)(=O)N3CCOCC3)c2)N1 (stereo unspecified)	-1.5	-7.7	108.5	1.8	4.5	8.9
N#Cc1c(Nc2ccccc2)c(/C=N/NCCO)c[nH]c1=O	1.1	1.0	102.9	-4.6	0.3	26.4*
CCCc1cc(CNC(=O)C2CCC(=O)N(Cc3ccccc3OC)C2)on1 (stereo unspecified)	5.1	-5.0	.	0.9	5.3	1.0
Cc1nc(C)n(CCNS(=O)(=O)c2ccc(C)c(C)c2)n1	1.7	11.7	97.9	3.1	9.7	9.0
O=c1cc(CO)occ1OCc1ccccc1	-17.4	5.3	104.8	8.6	8.5	0.1
Cc1ccc(C(=O)OCC(=O)N2CCOCC2)cc1	-14.1	4.1	117.4	3.5	11.9	1.8
O=C(NC(=S)Nc1cccc(O)c1)C1CCCCC1	.	-8.1	90.9	1.9	6.7	5.7
CN(C)S(=O)(=O)c1cccc(NC(=O)COC(=O)c2cc3ccccc3oc2=O)c1	-4.3	18.8	71.2*	1.5	4.1	-2.8
Cc1ccc(S(=O)(=O)CCC(=O)OCC(=O)N2CCN(S(=O)(=O)c3ccc(Cl)cc3)CC2)cc1	-7.2	-2.5	.	22.0	8.5	12.8
COC(=O)C1=C2SC(C)C(=O)N2C(N)=C(C#N)C1c1ccc(OC)c(OC)c1 (stereo unspecified)	29.8*	-0.1	101.9	4.4	6.3	1.0
COc1ccc(NC(=O)COC(=O)C2C3CC4OC(=O)C2C4C3)cc1 (stereo unspecified)	-1.5	29.6	.	0.2	-2.8	9.2
Cc1ccc(NC(=O)c2c3c(nc4ccccc24)CCC3)cc1S(=O)(=O)N(C)C	-2.1	-3.4	45.4*	1.5	6.2	14.5
CCOC(=O)N1CCN(C(=O)c2ccc3c(=O)n(CCC4=CCCCC4)c(=S)[nH]c3c2)CC1	-2.2	8.7	97.0	24.8*	3.2	5.5
Cc1ccccc1CS(=O)(=O)CCC(=O)NCCCN1CCN(c2ccccc2F)CC1	-16.1	6.2	107.5	-2.6	4.6	15.6
C[C@H](OC(=O)N1CCN(C(c2ccccc2)c2ccccc2)CC1)[C@@H]1O[C@@]2(C)CCC[C@H]1O2	.	0.4	.	-0.6	-0.2	10.7
CCN(CC)c1ccc(C(=O)NNC(=O)Cn2c(=O)cnc3ccccc32)cc1	.	.	101.4	.	.	.
CCOC(=O)c1ccc2c(c1)C1C=CCC1C(C(=O)O)N2 (stereo unspecified)	4.1	.	.	.	.	83.0*
O=C(COC(=O)c1ccc2ncsc2c1)Nc1cc([N+](=O)[O-])ccc1Cl	.	7.8	101.4	-7.9	-11.4	-1.9
CCOc1ccc(NC(=O)CCC(=O)NNC(=O)COc2ccc(C)cc2Br)cc1	-8.7	-7.8	95.8	-2.6	9.3	4.4
C[C@@H]1CN([C@H](C)CO)C(=O)c2cc(NC(=O)Cc3ccccc3)ccc2O[C@H]1CN(C)Cc1ccc(Oc2ccccc2)cc1	.	4.2	112.2	-0.4	-2.9	25.2*
Cc1cccc(CSc2nc3[nH]ncc3c(=O)[nH]2)c1	14.1	3.7	91.1	0.7	1.7	-1.7
COc1ccc(OC)c(Nc2ccc(Nc3cc(OC)ccc3OC)nn2)c1	-6.9	6.3	108.1	-1.6	3.6	30.4*
O=C(O)c1cccc(S(=O)(=O)N(Cc2ccccc2)c2cccc(C(F)(F)F)c2)c1	2.4	1.4	89.2	23.9	-0.3	28.1*
O=C(Cc1ccc(NC(=O)C2CCN(C(=O)C3CC3)CC2)cc1)Nc1cccc(C(=O)N2CCCC2)c1	.	2.2	96.9	3.0	4.9	.
O=C(Oc1ccc(OC(=O)c2ccco2)c(S(=O)(=O)c2ccc(Br)cc2)c1)c1ccco1	-5.2	10.5	97.6	44.5*	12.0	0.6

Compound activity: PubChem BioAssay, several laboratories
